Data: PubChem BioAssay (NCATS)
Results filed as inconclusive are left out. Activity calls are given as the source filed them. Calls follow the shape of the dose curve; as a rule, active = well fitted inhibition curve with a large enough effect; inconclusive = small, poorly fitted or top-dose-only effect, or effect the other way; inactive = flat fitted curve, though single readings scatter.

target: Ubiquitin carboxyl-terminal hydrolase 2 (Homo sapiens) (UniProt O75604); experiment: qHTS Validation Assay for Inhibitors of Ubiquitin-specific Protease USP2a Using CHOP2 as the Reporter (AID 463106); details: USP2a cleavage of CHOP2 reporter, enzymatic; series mostly up to 38.3 µM
Sequence (O75604 whole entry, looked up): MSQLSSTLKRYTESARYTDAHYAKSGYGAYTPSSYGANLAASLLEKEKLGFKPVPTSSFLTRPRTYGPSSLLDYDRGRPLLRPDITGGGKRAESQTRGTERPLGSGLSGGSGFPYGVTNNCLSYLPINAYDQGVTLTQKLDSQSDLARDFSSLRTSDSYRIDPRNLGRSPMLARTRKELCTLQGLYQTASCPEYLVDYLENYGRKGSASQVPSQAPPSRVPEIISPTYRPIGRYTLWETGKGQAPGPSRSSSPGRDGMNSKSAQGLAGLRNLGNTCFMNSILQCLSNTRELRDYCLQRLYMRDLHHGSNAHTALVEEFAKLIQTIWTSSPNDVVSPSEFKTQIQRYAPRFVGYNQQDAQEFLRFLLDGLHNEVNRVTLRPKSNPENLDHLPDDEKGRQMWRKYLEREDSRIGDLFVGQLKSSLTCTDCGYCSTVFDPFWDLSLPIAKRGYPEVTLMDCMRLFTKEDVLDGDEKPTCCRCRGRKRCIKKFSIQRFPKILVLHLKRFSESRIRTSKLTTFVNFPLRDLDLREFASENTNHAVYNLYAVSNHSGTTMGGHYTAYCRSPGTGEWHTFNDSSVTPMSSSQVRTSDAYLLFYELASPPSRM
Text: NIH Molecular Libraries Screening Centers Network [MLSCN]
NIH Chemical Genomics Center [NCGC]
PI Name: Nicholson, Ben. Progenra Inc, Malvern, PA
Homeostasis of cellular proteins is maintained through a combination of synthesis and degradation. The pathway that accounts for the majority of protein degradation is the ubiquitin-proteasomal pathway. Ubiquitin (Ub) is highly conserved in all cells and the generation of a multi-Ub chain typically targets proteins for degradation by the proteasome. However, ubiquitination is highly reversible and dynamic. Deubiquitination, the reverse process, is catalyzed through the action of enzymes referred to as isopeptidases or deubiquitinating enzymes (DUBs). This group of enzymes is collectively responsible for maintaining adequate pools of free ubiquitin and regulating the ubiquitination status of cellular proteins. The class of DUBs referred to as the ubiquitin-specific proteases (USP) family functions endoproteolytically to cleave Ub chains from a wide range of protein substrates. USP2a deubiquitinates fatty acid synthase (FASN) which has recently been identified as an emerging oncology target. To identify inhibitors of USP2a a cell-free assay was employed.
The reporter enzyme chosen is an enterokinase called CHOP2, which is activated when the Ub is cleaved by USP2. The free and now activated reporter can subsequently act on its reporter substrate. […] The assay was developed by Progenra, Inc. and has been licensed for sale by LifeSensors, Inc. as Ub-CHOP2-Reporter-Kit (#PR1101).
NCGC Assay Protocol Summary:
The assay buffer, prepared fresh at the day of the assay, contains 20mM Tris-HCl pH 8.0, 2mM CaCl2, 2mM beta-Mercaptoethanol, 0.05% CHAPS. 3ul of 20nM (10nM final) USP2 core, which is stored on ice, is dispensed into a medium-binding black solid Kalypsys 1,536 well plate using the Kalypsys dispenser. The assay plate is then pinned with 23nL compound with the Kalypsys pintool in columns 5-48. The controls are pinned as follows: column 1 two-fold dilutions of 2M NEM in duplicate; column 2 2M NEM (final concentration 38.2mM); column 3&4 DMSO. The assay plate is incubated at RT for 30min. Subsequently, 1.5uL of 100nM (25nM final) Ub-CHOP2 and 1.5uL of 100nM (25nM final) Reporter Substrate (both stored on ice and protected from light) were dispensed into the plate using the Kalypsys dispenser. Plates were read after 60min RT incubation on a ViewLux (Perkin Elmer) plate reader using the following wavelengths Ex 485nm /Em 531nm.
Data were normalized to the to AC100 inhibition (NEM). Concentration-response curves were fitted to the normalized data and the concentration-response curves were then classified based on curve quality (r2), response magnitude and degree of measured activity. The time zero reading was used to flag fluorescence artifacts.
Keywords: ubiquitination, deubiquitination, proteases, profluorescent, MLSMR, MLPCN, NIH Roadmap, qHTS, NCGC

SMILES | outcome
NC(=NCc1ccccc1)NC(=O)c1nc(Cl)c(N)nc1N | inactive
O=Nc1c(-c2c(O)[nH]c3cc(Br)ccc23)[nH]c2ccccc12 | inactive
O=C(O)c1cccnc1Nc1cccc(C(F)(F)F)c1 | inactive
CC1(C)C(=O)N(CCN2CCC(C(=O)c3ccc(F)cc3)CC2)c2ccccc21 | inactive
Cc1cc(O)c2c(c1)C(=O)c1cc(O)cc(O)c1C2=O | inactive
Nc1nc(N)c(N=O)c(OCC2CCCCC2)n1 | inactive
CNC[C@H](O)c1ccc(O)c(O)c1 | inactive
CC1(C)NC(=O)N(c2ccc([N+](=O)[O-])c(C(F)(F)F)c2)C1=O | inactive
Nc1ccn([C@@H]2O[C@H](CO)[C@@H](O)C2O)c(=O)n1 (some centres undefined) | inactive
O=c1cc(N2CCOCC2)oc2c(-c3ccccc3)cccc12 | inactive
O=C(c1ccccc1)c1ccc2n1CCC2C(=O)O (centres undefined) | inactive
O=C1c2ccccc2-c2n[nH]c3cccc1c23 | inactive
NNc1nncc2ccccc12 | inactive
CC(=O)O[C@H]1C(=O)[C@@]2(C)C([C@H](OC(=O)c3ccccc3)[C@]3(O)C[C@H](OC(=O)[C@H](O)[C@@H](NC(=O)c4ccccc4)c4ccccc4)C(C)=C1C3(C)C)[C@]1(OC(C)=O)CO[C@@H]1C[C@@H]2O (some centres undefined) | inactive
CCN(CC)C(=S)SSC(=S)N(CC)CC | inactive
COc1ccccc1N1CCN(CCN(C(=O)C2CCCCC2)c2ccccn2)CC1 | inactive
CCOC(=O)C(C)Oc1cccc2c(=O)n(CC(=O)Nc3ccc4c(c3)OCCO4)ccc12 (centres undefined) | inactive

SMILES | outcome
C[C@@H](N)C1CCC(C(=O)Nc2ccncc2)CC1 (some centres undefined) | inactive
Oc1ccc(-c2nc(-c3ccc(F)cc3)c(-c3ccncc3)[nH]2)cc1 | inactive
O=C1NC(=O)C(c2ccccc2[N+](=O)[O-])=C1Nc1ccc(O)c(Cl)c1 | inactive
NCCCCNCCCN | inactive
COc1cc2c(cc1OC)C1CC(=O)C(CC(C)C)CN1CC2 (centres undefined) | inactive
O=c1ccc2ccc(O)c(O)c2o1 | inactive
O=C(CCc1ccc(O)cc1)c1c(O)cc(O)cc1O | inactive
CC(=O)N1CCN(c2ccc(OC[C@H]3CO[C@](Cn4ccnc4)(c4ccc(Cl)cc4Cl)O3)cc2)CC1 | inactive
COc1ccc2cc([C@H](C)C(=O)O)ccc2c1 | inactive
Nc1nc(OCc2ccccc2)c2[nH]cnc2n1 | inactive
CN(C)CCCC1(c2ccc(F)cc2)OCc2cc(C#N)ccc21 (centres undefined) | inactive
Cc1cccc(C#Cc2ccccc2)n1 | inactive
C[C@H](Cc1ccc(O)c(O)c1)[C@@H](C)Cc1ccc(O)c(O)c1 | inactive
Cc1c(OCC(F)(F)F)ccnc1CS(=O)c1nc2ccccc2[nH]1 (centres undefined) | inactive
OC(CN1CCN(c2cccc(Cl)c2)CC1)C(c1ccccc1)c1ccccc1 (centres undefined) | inactive
COc1cc2nc(N3CCN(C(=O)C4CCCO4)CC3)nc(N)c2cc1OC (centres undefined) | inactive
O=C1c2c(O)cc(O)cc2OC(c2ccc(O)c(O)c2)C1O (centres undefined) | inactive
